Laboratory results published in PubChem BioAssay AID540341 (National Center for Advancing Translational Sciences (NCATS), 2011).
Records with an inconclusive call do not appear. Values without a mark were called inactive. The call rests on the fitted dose curve; in most records, active means well fitted curve in the direction sought with a large enough effect; inconclusive means small, poorly fitted or top-dose-only effect, or another doubt; inactive means no such curve, though single readings can be large or run the other way.

target: Lysosomal acid glucosylceramidase (Homo sapiens) (UniProt P04062); experiment: Activators of Human alpha-Glucosidase as a Potential Chaperone Treatment of Pompe Disease: Glucocerebrosidase Counter Screen; details: Purified GBA enzyme, 4MU-beta-glucoside fluorescence, 40 min; series mostly up to 57.1 µM; activity change, negative = inhibition: at the top concentration
Sequence (P04062 whole entry, looked up): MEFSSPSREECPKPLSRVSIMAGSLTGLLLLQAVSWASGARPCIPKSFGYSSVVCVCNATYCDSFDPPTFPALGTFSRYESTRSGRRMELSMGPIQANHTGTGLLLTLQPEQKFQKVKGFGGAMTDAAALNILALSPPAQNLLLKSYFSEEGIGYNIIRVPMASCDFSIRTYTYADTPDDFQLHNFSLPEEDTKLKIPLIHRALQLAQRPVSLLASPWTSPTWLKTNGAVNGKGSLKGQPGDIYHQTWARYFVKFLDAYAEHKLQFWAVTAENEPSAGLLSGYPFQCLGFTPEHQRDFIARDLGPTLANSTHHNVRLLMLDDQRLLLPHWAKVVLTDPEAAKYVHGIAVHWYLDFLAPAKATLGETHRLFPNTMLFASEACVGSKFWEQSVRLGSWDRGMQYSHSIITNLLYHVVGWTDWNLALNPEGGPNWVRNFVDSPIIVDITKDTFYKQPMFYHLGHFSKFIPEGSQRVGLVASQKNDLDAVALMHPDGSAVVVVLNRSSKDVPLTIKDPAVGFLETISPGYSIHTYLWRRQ
Text: Alpha-glucosidase is responsible for hydrolysis of terminal, non-reducing 1,4-linked alpha-D-glucose residues with release of alpha-D-glucose. It is a lysosomal hydrolase that is required for the degradation of a small percentage (1-3%) of cellular glycogen in human. Deficiency of this enzyme results in glycogen-storage disease type II (GSDII), also referred to as Pompe disease, an autosomal recessive disorder. Structurally normal glycogen is accumulated in lysosomes and cytoplasm in affected patients, primarily in muscle tissues. Excessive glycogen storage within lysosomes may interrupt normal functioning of other organelles and leads to cellular injury. In turn, this leads to enlargement and dysfunction of the entire organ involved (eg, cardiomyopathy and muscle weakness). It has reported that the improper folding and trafficking of alpha-glucosidase resulting from the genetic mutations may account for a significant number of Pompe patients. […] We optimized this alpha-glucosidase assay in 1536-well plate format for identifying the novel small molecule inhibitors with the structures other than the sugar analogs in order to develop the new pharmacological chaperones. NIH Chemical Genomics Center [NCGC] NIH Molecular Libraries Probe Production Centers Network [MLPCN] MLPCN Grant: MH086442-01 Assay Submitter (PI): Wei Zheng
This is a fluorogenic enzyme assay with 4-methylumbelliferyl-beta-D-glucopyranoside as the substrate and purified wildtype glucocerebrosidase as the enzyme preparation. Upon the hydrolysis of this fluorogenic substrate, the resulting product, […] which can be detected by a standard fluorescence plate reader. Data were normalized to the controls for basal activity (without enzyme) and 100% activity (with enzyme). The AC50 values were determined from concentration-response data modeled with the standard Hill equation. Assay buffer: 50 mM citric acid (titrated with potassium phosphate to pH 5.0), 100 mM potassium chloride, 10 mM sodium chloride, 1 mM magnesium chloride, 0.01% Tween-20. 1536-well assay protocol: (1) Add 2 ul/well of glucocerebrosidase enzyme solution (5 nM final) (2) Add 23 nL compounds in DMSO solution. The final titration was 0.5 nM to 58 uM. (3) Add 2 ul of substrate (1 mM final) (4) Incubate at 37C for 40 min. (5) Add 2 ul stop solution (1M NaOH and 1M Glycine mixture, pH 10) (6) Detect the assay plate in a ViewLux plate reader (PerkinElmer) with Ex=365 nm and Em=440nm. Keywords: Glucocerebrosidase, beta-glucosidase, Gaucher Disease, pharmacological chaperone, chaperone therapy, high throughput screening, glucocerebrosidase inhibitor, MLSMR, MLSCN, NIH Roadmap, qHTS and NCGC

SMILES	activity change, negative = inhibition
CCCN1CNc2c(c(=O)[nH]c(=S)n2CCc2ccsc2)C1	0%
CCCN1CNc2c(c(=O)[nH]c(=S)n2Cc2ccc(OC)c(OC)c2)C1	0%
CCCN1CNc2c(c(=O)[nH]c(=S)n2CCc2cccc(Cl)c2Cl)C1	-9.82%
COc1ccc(CCn2c(=S)[nH]c(=O)c3nccnc32)cc1OC	0%
O=S(=O)(c1ccc(Cl)cc1)N1CCN(c2nc(Nc3cc(Cl)ccc3O)nc3ccccc23)CC1	0% [at 48.8 µM]
COc1ccc(C#Cc2c[nH]c(=O)c3cncnc23)cc1OC	-3.96%
COc1ccc(CCn2c3c(c(=O)[nH]c2=S)CN(C)CN3)cc1OC	0%
COc1ccc(CCn2c(=S)[nH]c(=O)c3[nH]cnc32)cc1OC	-5.98%
COc1ccc(CCn2c3c(c(=O)[nH]c2=S)CN(c2ccccc2)CN3)cc1OC	0%
CCCN1CNc2c(c(=O)[nH]c(=S)n2CCc2cc(C)ccc2C)C1	0%
CCCN1CNc2c(c(=O)[nH]c(=S)n2CCC(C)(C)C)C1	0%
COc1ccc(CCn2c3c(c(=O)[nH]c2=S)CN(C(C)C)CN3)cc1OC	0%
OCCNc1nc(-c2cccs2)nc2ccccc12	0%
COc1ccc(C#Cc2cnc(Cl)c3cncnc23)cc1OC	1.38% [at 48.8 µM]
CCCN1CNc2c(c(=O)[nH]c(=S)n2CCc2cc(Cl)ccc2Cl)C1	-1.89% [at 48.8 µM]
c1csc(-c2nc(NCC3CCCO3)c3ccccc3n2)c1 (stereo unspecified)	0% [at 48.8 µM]
O=S(=O)(c1ccc(Cl)cc1)N1CCN(c2nc(-c3cccs3)nc3ccccc23)CC1	0%
CCCN1CNc2c(c(=O)[nH]c(=S)n2CCc2c(C)cccc2C)C1	0%
CCCN1CNc2c(c(=O)[nH]c(=S)n2CCc2ccc(C)c(C)c2)C1	0%
COc1ccc(CCn2c(=S)[nH]c(=O)c3c(C)cc(C)nc32)cc1OC	-5.66%
CCCN1CNc2c(c(=O)[nH]c(=O)n2CCc2ccc(OC)c(OC)c2)C1	0%
CCCN1CNc2c(c(=O)[nH]c(=S)n2CCc2cccc(C)c2C)C1	0.391%
CCCN1CNc2c(c(=O)[nH]c(=S)n2CCc2ccc3c(c2)OCCO3)C1	0%
CCCN1CNc2c(c(=O)[nH]c(=S)n2CCc2cc(Cl)cc(Cl)c2)C1	-2.31% [at 48.8 µM]
CCCN1CNc2c(c(=O)[nH]c(=S)n2CCc2ccc(C)cc2C)C1	-4.57%
COc1ccc(CCc2c[nH]c(=O)c3cncnc23)cc1OC	2.44%
